# Results taken from PubChem BioAssay AID463173 (ICCB-Longwood Screening Facility, Harvard Medical School, 2010).
# Hit rate of the full screen: of about 52,000 compounds, about 4,300 (8.3%) were called active. The entries come from a sample that favours actives as a whole. A number with no mark means an inactive call. Cut-off read from the data, not from the text of the source: active = survival mostly below about 52% (no sharp cut-off); inactive = mostly above about 56%.
# Test system: DeltatarO mutant
# Test: S. aureus survival, RN4220 and DeltatarO strains – OD600, teichoic acid synthesis inhibitors, primary screen (AID 463173)
# Settings: S. aureus RN4220 wild type/DeltatarO growth, OD600, 18 h, stronger effect = lower value, screened at 18.75 µg/mL (by protocol)
row,Structure (SMILES),survival
1,O=C(Nc1ccc2oc(-c3ccc4ccccc4c3)nc2c1)c1ccc(Cl)c(Cl)c1,83%
2,CCc1nnc2c(Nc3ccccc3Br)nc3ccccc3n12,93%
3,CCc1cccc(C)c1NC(=O)Cn1c(=O)cc(C(F)(F)F)c2c(C)nn(C)c21,85%
4,Cc1ccc(CNC(=O)CN(c2cc(C)cc(C)c2)S(=O)(=O)c2c(C)[nH]c(=O)[nH]c2=O)cc1,91%
5,C=CCNC(=O)c1cc2sccc2n1Cc1ccccc1,85%
6,Cc1cccc(OCCCC(=O)Nc2sc3c(c2C(N)=O)CCC(C)C3)c1 (centres undefined),73%
7,Cn1cnc(S(=O)(=O)N2CCC(C(=O)NCc3ccc(Cl)cc3)CC2)c1,101%
8,COc1cccc(CC(=O)Nc2ccc(-c3nc4ccccc4s3)cc2Cl)c1,69%
9,Cn1c(=O)n(C)c2cc(/C=N/NC(N)=S)ccc21,98%
10,CCOC(=O)c1ccn(-c2nc(-c3cccc(OC)c3)cc(C(F)(F)F)n2)n1,18% (active)
11,Cc1ccccc1NS(=O)(=O)c1ccc2[nH]c3c(c2c1)CCCCC3,89%
12,O=C(NCCCN1CCN(c2ccccc2F)CC1)c1cc2c(s1)-c1ccccc1OC2,11% (active)
13,CCCC(=O)Nc1ccc(NC(=O)c2sc3ccccc3c2Cl)cc1,109%
14,CCc1ccccc1NC(=O)Cn1cc(C(=O)c2ccncc2)c(=O)c2cc(C)ccc21,83%
15,Cc1ccc(Nc2c(-c3ccc(Cl)cc3)nc3sccn23)c(C)c1,47%
16,CCOc1ccc(NC(=O)C2CCCN(S(=O)(=O)c3c(C)noc3/C=C/N(C)C)C2)cc1 (centres undefined),94%
17,CCOc1ccc(/C=C/c2nc(C#N)c(NC3CCCCC3)o2)cc1,65%
18,COc1ccc(-c2csc(N)n2)cc1C,97%
19,COc1ccccc1NC(=O)CSc1nc(-c2ccc(C(C)(C)C)cc2)c(C#N)c(=O)[nH]1,52%
20,CCC(C)(C)N1CC(=O)N(Cc2ccccc2)C(c2ccc(OC)cc2)C1=O (centres undefined),78%
21,Cc1cccc(NC(=O)CSc2nc3c(c(=O)[nH]2)CN(Cc2ccc4c(c2)OCO4)CC3)c1C,78%
22,CCCn1c2ccccc2c2cnn(CC(=O)NCCCOC(C)C)c(=O)c21,-5% (active)
23,COc1ccc(CNC(=O)c2ccc(CN3C(=O)C(C)=C(c4ccc(C)cc4)S3(=O)=O)cc2)cc1,89%

row,Structure (SMILES),survival
1,COc1ccccc1C(=O)Nc1cccc(OCc2cc(=O)n3c(C)csc3n2)c1,44% (active)
2,O=C(O)c1cc2nc3c(c(C(F)(F)F)n2n1)CCC3,89%
3,Cc1ccc2nc(Cl)c3cc(C(=O)NCCCN(C)Cc4ccccc4)sc3c2c1,-9% (active)
4,Cc1ccc(C(=O)CSc2nc(-c3ccccc3)nc3c2CCCC3)cc1,36% (active)
5,COc1ccc2nc(NC(=O)c3nc(SC(C)C)ncc3Cl)sc2c1,93%
6,CCC(=O)N1CCc2cc(S(=O)(=O)NC(CC(C)C)C(=O)NCc3ccc(C)cc3)ccc21 (centres undefined),97%
7,Cc1cc(F)ccc1NC(=O)C1CCN(C(=O)c2cnn(-c3ccccc3)c2-n2cccc2)CC1,80%
8,CC(=O)c1ccc(N2CCN(C(=O)Nc3cn(CC(C)C)c(=O)c4ccccc34)CC2)cc1,80%
9,CSc1ccccc1-c1nnc(NC(=O)c2ccc3c(c2)OCCO3)o1,119%
10,O=C(Nc1cccc(F)c1)C1CCN(S(=O)(=O)c2ccc3[nH]c4c(c3c2)CCCCC4)CC1,89%
11,Cc1cccc(NC(=O)CN2c3ccccc3S(=O)(=O)c3ccccc32)c1C,0% (active)
12,COc1cccc(-c2nc(CS(=O)(=O)CC(=O)Nc3cccc(C(C)=O)c3)c(C)o2)c1,71%
13,Cc1cc(C)c(NC(=O)c2nc3ccccc3nc2N2CCCCC2)c(C)c1,90%
14,CC(C)CCNC(=O)C(=O)Nc1c2c(nn1-c1ccccc1)CS(=O)(=O)C2,77%
15,COc1ccccc1CC(=O)Nc1ccc2nc(N3CCC(C)CC3)cc(C)c2c1,61%
16,COc1cc(NC(=O)c2cc3c(s2)-c2ccccc2OC3)cc(OC)c1OC,55%
17,Cc1ccc(N2CCN(c3cc(C)nc4c(-c5ccc(Cl)cc5)c(C)nn34)CC2C)cc1 (centres undefined),55%
18,COc1ccccc1NC(=O)C1=C(C)Nc2c(C(=O)Nc3cccc(C)c3)cnn2C1c1ccccc1C (centres undefined),89%
19,COc1cccc(CN(Cc2ccco2)c2cnc(S(C)(=O)=O)nc2C(=O)Nc2cccc(Cl)c2C)c1,47% (active)
20,Cc1ccc(-n2ncc(C(=O)NCc3ccccc3)c2C2CCN(C(=O)OC(C)(C)C)CC2)cc1,94%
21,CC1CCc2c(sc3nnn(CC(=O)Nc4ccccc4Cl)c(=O)c23)C1 (centres undefined),71%
22,CCOC(=O)c1ccc(CSc2nnc3cc(C)c4ccccc4n23)cc1,95%
23,O=C(CSc1n[nH]c(-c2ccccc2)n1)N1CCN(c2ccc(F)cc2)CC1,65%

row,Structure (SMILES),survival
1,COCC[N+]1(C)CCCCC1,84%
2,COc1ccc(CCC(=O)N2CCc3c([nH]c4ccccc34)C2c2ccc(F)cc2)cc1 (centres undefined),83%
3,Oc1ccc(NCc2ccccc2OCc2ccccc2)cc1,61%
4,Brc1ccc(-c2cn3cc(Cc4ccccc4)sc3n2)cc1,64%
5,CCN(c1ccccc1)c1nnc(NC(=O)Nc2ccc(Br)cc2F)s1,97%
6,COc1ccc(-c2cc(C(=O)Oc3cccc(C)c3)c3ccccc3n2)cc1,-2% (active)
7,COc1ccc(C(=O)NCCn2cc(SCC(=O)Nc3ccc4c(c3)OCCO4)c3ccccc32)cc1,153%
8,O=C(CCS(=O)(=O)c1ccc(Br)s1)Nc1c(F)cccc1F,128%
9,Cc1ccc2oc(C(=O)N(Cc3ccc(N(C)C)cc3)CC3CCCO3)c(C)c2c1 (centres undefined),93%
10,CCCCN(C)CCNC(=O)c1cc(-c2ccc(Cl)s2)nc2ccccc12,62%
11,CCCSc1ncc(Cl)c(C(=O)Nc2nc3ccc(OCC)cc3s2)n1,63%
12,Cc1ccc(C)c(Cn2c(=O)cc(C)c3c(C)nn(C)c32)c1,91%
13,Cc1ccc(NC(=O)c2cc(S(=O)(=O)NCCC3=CCCCC3)ccc2F)cc1C,20% (active)
14,O=C(Nc1cccc(C(F)(F)F)c1)C1CCN(S(=O)(=O)c2cccs2)CC1,39% (active)
15,CCOc1ccc2nc(NC3=NCCC(=O)N3)nc(C)c2c1,80%
16,COc1ccc(CCNC(=O)Cn2c(=O)c3cccn3c3ccc(F)cc32)cc1OC,72%
17,Cc1cc(NC(=O)c2ccc(NC(=O)CCS(=O)(=O)c3cccs3)cc2)ccc1Br,35% (active)
18,CCOc1cc(C2Sc3ccccc3NC3=C2C(=O)c2ccccc23)ccc1O (centres undefined),48%
19,CC(C)c1ccc(NC(=O)CN2C(=O)CCc3cc(S(=O)(=O)N4CCOCC4)ccc32)cc1,87%
20,CC1=Nc2cc(C(=O)NC3CCCC3)ccc2Sc2ccc(Br)cc21,57%
21,COc1cccc(/C=N/NC(=O)c2cccc(C)c2)c1O,2% (active)
22,Cc1cccc2c1-c1sc(C(=O)NCCc3ccc(Cl)cc3)cc1CO2,86%
23,O=C1CC2CCC(CN1)N2S(=O)(=O)c1ccc(C(=O)O)cc1 (centres undefined),93%

row,Structure (SMILES),survival
1,COc1ccc(NC(=O)Cn2nc(C)c3nn(-c4ccc(Cl)cc4)c(C)c3c2=O)cc1,85%
2,COc1ccccc1C(=O)Nc1ccc(C(=O)OCc2cc(=O)n3ccsc3n2)cc1,96%
3,CCOC(=O)c1c(NC(=O)COc2cccc(C(F)(F)F)c2)sc2c1CCCCC2,60% (active)
4,COC(=O)Cn1nc(C)c2c(C)n(-c3ccccc3)nc2c1=O,90%
5,CCN1CCN(CCC(=O)Nc2ccc(OC)cc2)CC1,97%
6,COc1ccccc1N1CCN(C(=O)CCn2cnc3onc(-c4ccc(F)cc4)c3c2=O)CC1,66%
7,Oc1cccc(Nc2nc(-c3ccccc3)nc3ccccc23)c1,10% (active)
8,COc1cc(O)ccc1-c1nc2ccc(Br)cn2c1Nc1ccccc1C,46% (active)
9,Cc1cc(N2CCN(c3cc(Cl)ccc3C)CC2)n2nc(-c3ccccc3)nc2n1,77%
10,O=C(CSc1nnc2scc(-c3ccccc3)n12)Nc1ccc(Cl)cc1,56%
11,CCOc1ccc(-c2cc(C(=O)Nc3ccc(NC(C)=O)cc3)no2)cc1,61%
12,CC(C)Nc1nc(Cl)nc(NNC(=O)C(C)Oc2ccccc2)n1 (centres undefined),93%
13,CCc1cccc(NC(=O)c2ccc(NC(=O)N3CCSc4ncccc43)cc2)c1,-1% (active)
14,O=C1C2=C(Nc3ccccc3SC2c2ccc(C(F)(F)F)cc2)c2ccccc21 (centres undefined),16% (active)
15,CCc1cccc(C)c1NS(=O)(=O)c1cc2[nH]c(=O)c(=O)[nH]c2cc1C,80%
16,CCOc1ccc(-c2nc3c(c(CC)nn3-c3ccccc3)c3cc(OC)c(OC)cc23)cc1,78%
17,CCN(CC)CCNC(=O)c1cn(CC)c2ccc(S(=O)(=O)N(C)C3CCCCC3)cc2c1=O,107%
18,CC1CCC(C(=O)NC(C(=O)OCC(=O)c2ccccc2)C(C)C)CC1 (centres undefined),75%
19,FC(F)(F)COc1nc(OCC(F)(F)F)nc(N(c2ccccc2)c2ccccc2)n1,71%
20,CCCOc1ccc(/C=C/C(=O)Nc2sc3c(c2C(=O)OCC)CCC(C)C3)cc1OC (centres undefined),51%
